GSIS activator: GLuc luminescence reporter in INS-1E cells, primary screen for activators of glucose-dependent secretion of insulin | INS-1E GLuc reporter insulin secretion, 2-3 h | activation, % at 16.6 µM | 370,000 tested, 0.61% active | AID 743287;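 active = lowest replicate activation of at least 40%, so every replicate reaches that level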;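 note: 0% = median of neutral control wells and 100% = median of IBMX positive control wells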
dFosB act-1: mouse delta FosB homodimer activation | P13346 | purified delta FosB, TAMRA-CDK5 oligo fluorescence polarization; percent of positive-control signal above neutral wells | activation, % at 25 µM | 340,000 tested, 0.99% active | AID 493131;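 active = mean activation above about 17%, with every replicate also reaching it, limit read from the data, passing the limit was not always enough; inconclusive = only one of the two conditions met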
Target sequence (P13346 whole entry, looked up): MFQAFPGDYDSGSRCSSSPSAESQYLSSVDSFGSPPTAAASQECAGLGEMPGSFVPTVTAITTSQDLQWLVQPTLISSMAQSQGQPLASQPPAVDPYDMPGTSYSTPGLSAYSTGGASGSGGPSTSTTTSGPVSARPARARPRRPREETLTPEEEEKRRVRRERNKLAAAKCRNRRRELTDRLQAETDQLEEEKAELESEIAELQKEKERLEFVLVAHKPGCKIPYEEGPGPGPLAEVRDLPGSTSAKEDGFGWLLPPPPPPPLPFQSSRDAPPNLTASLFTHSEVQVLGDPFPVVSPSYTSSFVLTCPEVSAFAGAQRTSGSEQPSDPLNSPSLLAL
Vif inh: inhibitors of HIV Vif | HEK293T cells, Vif self-association by quenched fluorescence, imaging, 24 h | inhibition, % at 7.49 µM | 340,000 tested, 0.35% active; in the data active = inhibition above about 50%, passing the limit was not always enough; inconclusive = no clear call, values can overlap the other calls; inactive = below about 31%
A1 inh: inhibitors of the anti-apoptotic protein A1, read as caspase activation | caspase activation, % (concentration not given with the values) | 330,000 tested, 0.066% active | MEF A1-2A-BIM cells, Caspase-Glo 3/7 luminescence, 3 h; percent of clofoctol response, vehicle zero;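 active = over half of replicate activation scores above 10%, or exactly half above 10 with the replicate mean above 10; inconclusive = replicate mean below 10 yet half the replicates above 10; inactive = over half of replicates below 10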
Neddyl block: blocks human cullin neddylation. TR-FRET cullin neddylation, biochemical. 360,000 tested, 0.58% active. inhibition, % at 25 µM; in the data active = inhibition above about 36%
dFosB act-2: enhances mouse delta FosB homodimer binding to DNA. shares compounds with dFosB act-1. purified delta FosB, TAMRA-CDK5 oligo fluorescence polarization; normalised: neutral wells 0, positive control 100. activation, % at 24.9 µM. 2,400 tested, under 10 active. AID 588690;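 active = highest replicate activation at or above 34% and every replicate reaching that threshold; inconclusive = meets only one of the two criteria; inactive = meets neither criterion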;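 note: higher polarization means more probe DNA bound by delta FosB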
* marks the source's active call; other numbers are inactive results; ? = inconclusive; . = no result shown. Shown are actives, neighbours in structure and some others; about 1.9% of the full set was active somewhere.

SMILES | GSIS activator | dFosB act-1 | Vif inh | A1 inh | Neddyl block | dFosB act-2
CCc1ccc2oc(C(=O)NCC(c3ccc(OC)cc3)N3CCCCC3)c(C)c2c1 (stereo not drawn) | -5 | 21* | -24 | 0 | 4 | 0
CCCCn1c(-c2csc3ccccc23)n[nH]c1=S | 26 | -4 | -1 | 0 | -19 | .
Cc1cccc(COc2ccc(/C=N/NC(=O)c3nnn(-c4nonc4N)c3COc3ccc(F)cc3)cc2)c1 | 30 | 27* | -1 | -2 | . | -2
N#C[C@@H]1[C@H](c2ccccc2-c2cccc(F)c2)[C@H](CO)N1C(=O)Cc1cccnc1 | -4 | . | . | . | . | .
NC(=O)Cn1cc(/C=N/NC(=O)c2ccc(Cn3cc(Cl)cn3)o2)c(-c2ccccc2)n1 | -3 | 36* | -7 | 2 | 32 | 6
C[C@H]1CCCCO[C@H](CN(C)C(=O)Cc2ccccc2)[C@@H](C)CN([C@@H](C)CO)C(=O)c2cc(NC(=O)CCC(F)(F)F)ccc2O1 | -21 | . | . | . | . | .
COc1ccccc1NC(=O)CSc1nnc2ccc(-c3cccnc3)nn12 | -6 | -7 | -5 | 0 | -22 | .
COC(=O)Nc1ccc(S(=O)(=O)NNC(=O)c2c(O)c3ccccc3[nH]c2=O)cc1 | 8 | 24* | -7 | 1 | -22 | -1
O=C(COC(=O)/C=C/c1cccc(C(F)(F)F)c1)NC(c1ccccc1)c1ccccc1 | 24 | 26* | -3 | -1 | 11 | 5
CNC[C@@H]1Oc2ncc(Br)cc2C(=O)N([C@H](C)CO)C[C@H]1C | 10 | . | . | . | . | .
O=C(Nc1nc(-c2nc3ccccc3s2)cs1)c1ccco1 | 7 | 78* | . | -1 | 4 | 3
CS(=O)(=O)c1ccc2nc(NC(=O)c3cc(-c4ccccc4)nn3-c3ccccc3)sc2c1 | -19 | 29* | -3 | 1 | -413 | 7
COc1cc(OC)cc(-n2nnnc2SCC(=O)Nc2ccc(C(C)=O)cc2)c1 | . | 37* | 1 | -1 | -89 | -7
COc1ccccc1/C=C1\SC(=O)N(CCC(=O)NNC(=O)c2ccccc2Cl)C1=O | . | 21* | 6 | -1 | -4 | 2
CC(=O)Nc1ccc(/C=N/NC(=O)CNC(=O)c2ccccc2)cc1 | 9 | 21* | 5 | 1 | -9 | 2
Cc1ccc(-c2cnc3c(c2)C(=O)N([C@H](C)CO)C[C@@H](C)[C@H](CN(C)C(=O)c2ccccc2)O3)cc1 | -32 | . | . | . | . | .
O=C(NCC[C@@H]1CC[C@H](NC(=O)C2CCCCC2)[C@@H](CO)O1)c1ccc(F)cc1 | 27 | . | . | . | . | .
O=C1C(c2ccccc2)SC(=Nc2ccccc2)N1S(=O)(=O)c1ccccc1 (stereo not drawn) | . | 21* | 9 | 0 | 3 | 4
CC(C)NC(=O)N(C)C[C@@H]1Oc2ccc(NC(=O)Nc3ccc4c(c3)OCO4)cc2CC(=O)N([C@@H](C)CO)C[C@H]1C | -2 | . | . | . | . | .
Cc1ccc(-c2nnn(CC(=O)NC3CCCc4ccccc43)n2)cc1 (stereo not drawn) | . | 25* | -5 | 0 | 10 | -1
Cc1cccc(Nc2nnc(SCC(=O)NC3CCCc4ccccc43)s2)c1 (stereo not drawn) | -17 | 21* | -7 | 0 | 0 | -3
O=C(CCCn1c(=O)c2cccn2c2cccnc21)NCc1cccc(Br)c1 | 10 | -10 | 1 | -1 | -14 | .
COc1ccc(Cl)cc1NC(=O)c1nnn(CC(=O)Nc2ccc3c(c2)OCO3)c1N | -4 | 21* | 16 | 1 | 3 | -2
CCOc1ccccc1C(=O)NCC(=O)OCC(=O)c1ccc2c(c1)OCCO2 | . | 18* | 31 | 1 | -41 | 3
NC(=O)c1nsc(C(=O)N(c2ccccc2F)C(C(=O)NCc2ccc(F)cc2)c2ccc(O)cc2)c1N (stereo not drawn) | -2 | 44* | -4 | 0 | -82 | 5
SMILES | GSIS activator | dFosB act-1 | Vif inh | A1 inh | Neddyl block | dFosB act-2
CC(=O)Nc1ccc(NC(=O)CSc2nnc(NC(=O)Cc3ccc(F)cc3)s2)cc1 | 20 | 24* | 8 | 1 | -11 | 0
CCOc1ccc(CCNC(=O)COC(=O)c2cccnc2Cl)cc1OCC | 42 | 4 | 0 | 0 | 11 | .
COc1cccc(N(C(=O)c2snc(C(N)=O)c2N)C(C(=O)NCC2CCCO2)c2cccs2)c1 (stereo not drawn) | -2 | -12 | 15 | 1 | 35 | .
Cc1ccccc1-n1nnnc1SCC(=O)NNC(=O)c1ccc(NC(=O)CC#N)cc1 | 4 | 47* | 0 | 0 | 10 | 0
CC(=O)Nc1ccc(NC(=O)COc2ccc(-c3ccc(C#N)cc3)cc2)cc1 | 13 | 34* | 55* | 0 | -112 | 4
CN(C)C(=O)c1cccc(-c2ccc([C@H]3[C@H](CO)N4C(=O)CN(C(=O)C5CCCC5)C[C@@H]34)cc2)c1 | 9 | . | . | . | . | .
Clc1cc2nc(-c3cccnc3Cl)[nH]c2cc1Cl | -15 | 35* | 1 | -7 | -60 | 6
C[C@H]1CN([C@@H](C)CO)C(=O)Cc2cc(NC(=O)Cc3cn(C)c4ccccc34)ccc2O[C@@H]1CN(C)C(=O)Nc1ccc(C(F)(F)F)cc1 | -20 | . | . | . | . | .
C[C@H]1CN(C)C(=O)Cc2cc(N(C)C)ccc2O[C@@H]1CN(C)C(=O)OC(C)(C)C | -16 | . | . | . | . | .
CCCC#Cc1ccc2c(c1)O[C@H](CN(C)Cc1cccnc1)[C@@H](C)CN([C@@H](C)CO)S2(=O)=O | -28 | . | . | . | . | .
Cc1cccc(COc2ccc(S(=O)(=O)N3CCOCC3)cc2[N+](=O)[O-])c1 | -10 | 2 | -4 | . | -10 | .
COc1ccc(C(=O)Nc2ccc(NC(=O)c3cccs3)cn2)cc1 | 2 | 33* | -18 | 1 | 37 | 2
O=C(CCc1nc2ccccc2c(=O)[nH]1)Nc1nnc(SCc2ccc(F)cc2)s1 | 12 | 90* | . | 1 | 0 | 5
OCCN(CCO)c1ncnc2c1sc1nc(N3CCOCC3)c3c(c12)CCCC3 | . | 8 | 9 | 0 | 21 | .
CCOc1ccc2c(C)c(C)c(=O)oc2c1OCC | . | -19 | 4 | 1 | . | .
Cc1cccc(NC(=O)Nc2ccc(C)cc2Br)c1 | 16 | 20* | -8 | -4 | 5 | 5
COc1ccc(-c2cc(C(F)(F)F)nc(SCC(=O)NCc3ccco3)n2)cc1OC | . | -5 | -4 | 0 | . | .
O=S(=O)(NCC[C@H]1CC[C@H](NS(=O)(=O)c2cccc(Cl)c2)[C@H](CO)O1)c1cccc(F)c1 | -18 | . | . | . | . | .
Cc1ccccc1Nc1nnc(SCC(=O)NC(=O)Nc2ccc3c(c2)OCCO3)s1 | . | . | . | -1 | . | .
